High-throughput results (PubChem BioAssay)
ST2 inh – IL1RL1 inhibition | AID 1259354 | Q01638 | AlphaLISA ST2-Fc/biotin-IL-33 interaction, 1 h | inhibition, % for hits at 17 µM | actives 2.3% (n = 78,000); in the data active = inhibition above about 30%
Target sequence (Q01638 whole entry, looked up): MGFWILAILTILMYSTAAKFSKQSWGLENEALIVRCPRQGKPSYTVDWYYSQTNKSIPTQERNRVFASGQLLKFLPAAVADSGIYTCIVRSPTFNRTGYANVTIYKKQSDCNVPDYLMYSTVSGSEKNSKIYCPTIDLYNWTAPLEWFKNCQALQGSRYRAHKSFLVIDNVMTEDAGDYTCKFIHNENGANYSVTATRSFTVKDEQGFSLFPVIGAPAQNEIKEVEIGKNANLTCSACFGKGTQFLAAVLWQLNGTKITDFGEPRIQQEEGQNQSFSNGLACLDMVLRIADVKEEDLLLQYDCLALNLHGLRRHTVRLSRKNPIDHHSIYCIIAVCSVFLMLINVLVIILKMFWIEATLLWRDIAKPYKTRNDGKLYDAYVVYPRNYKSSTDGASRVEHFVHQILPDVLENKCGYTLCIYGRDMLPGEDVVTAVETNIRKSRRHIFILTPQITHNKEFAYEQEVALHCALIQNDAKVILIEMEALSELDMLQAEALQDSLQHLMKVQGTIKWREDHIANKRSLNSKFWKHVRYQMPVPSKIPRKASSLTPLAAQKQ
A number is an active result; ! = not confirmed by another sample. Only a selection was taken, and hits are over-represented in it overall.

For CCCc1cc(NCCOC)n2c(nc3ccccc32)c1C#N the results were ST2 inh inactive.
`CCc1ccc(C2CC(=O)N3CN(Cc4ccco4)CSC3=C2C#N)cc1` (stereo not drawn) gave ST2 inh inactive.
`Cc1cc(NC(=O)CN2C(=O)S/C(=C\c3ccc(Cl)cc3)C2=O)no1` gave ST2 inh inactive.
`Cc1ccc(CCSc2ccccc2)cn1` gave ST2 inh inactive.
Screening Cc1cccc(-c2cc(N3CCN(S(C)(=O)=O)CC3)ncn2)c1 returned ST2 inh inactive.
For CCOc1ccc(CC(=O)N(c2ccc(Br)cc2)C2C=CS(=O)(=O)C2)cc1 (stereo not drawn) the results were ST2 inh inactive.
`CCS(=O)(=O)N1CCN(c2nccc(CCC(F)(F)F)n2)CC1` gave ST2 inh inactive.
O=C1C2C3CCC(C3)C2C(=O)N1CNc1cccc(Cl)c1 (stereo not drawn) was read as ST2 inh inactive.
`O=C(Nc1ccccc1[N+](=O)[O-])c1cccc(S(=O)(=O)N2CCc3ccccc3C2)c1` gave ST2 inh 40%.
For CCN(CC)CCNC(=O)C1(O)c2ccccc2NC(=O)N1c1ccccc1 (stereo not drawn) the results were ST2 inh inactive.
For C=CC[C@@H]1CC=C[C@@H](CC=C)N1C(=O)c1ccc2nc[nH]c2c1 the results were ST2 inh inactive.
For CCSc1oc(-c2ccc(F)cc2)nc1S(=O)(=O)c1ccccc1 the results were ST2 inh inactive.
For CCCCOC(=O)C(CC)Sc1n[nH]c(=O)[nH]c1=O (stereo not drawn) the results were ST2 inh inactive.
`CCOc1ccc(N2C(=O)S/C(=C\c3ccc(OC)cc3)C2=O)cc1` gave ST2 inh inactive.
`COc1ccc(C2CC(c3ccccc3Cl)n3ncnc3N2)cc1` (stereo not drawn) gave ST2 inh inactive.
`C/C=C(/C(=O)O)N1C(=O)C=C(C)C1=O` gave ST2 inh inactive.
CC(=O)N(CN1C(=O)c2ccc(Br)cc2C1=O)c1cccc(C(=O)O)c1 was read as ST2 inh 45%.
`O=[N+]([O-])c1ccccc1C=Nc1ccc2nc(-c3ccccc3)[nH]c2c1` gave ST2 inh inactive.
O=C(Nn1cnnc1)c1ccc(C(=O)Nn2cnnc2)cc1 was read as ST2 inh inactive.
`Nc1ccc(-c2nnc(-c3ccc(N)cc3)o2)cc1` gave ST2 inh 37%.
For O=[N+]([O-])c1ccc(C(=Nc2ccccc2)NO)cc1 the results were ST2 inh inactive.
`COc1ccc(C)cc1NS(=O)(=O)c1ccc(NS(=O)(=O)c2ccc(Cl)cc2)cc1` gave ST2 inh inactive.
For CCCCCN=Cc1sc2ccc(OCC)cc2c1O the results were ST2 inh 33%.
Screening COc1cc(/C=c2\sc3ncnn3c2=O)ccc1OCCC(C)C returned ST2 inh inactive.
CCC(NCc1cnc(-c2ccc3ccccc3c2)nc1)c1nc(C)no1 (stereo not drawn) was read as ST2 inh inactive.
Screening COc1ccc(I)c(OC)c1 returned ST2 inh inactive.
O=C1CC(NCc2ccccn2)CN1CCCc1ccccc1 (stereo not drawn) was read as ST2 inh 53.0%.
For CC1CCCCN1CCNC(=O)c1cccn2c(=O)c3c4c(sc3nc12)CCCC4 (stereo not drawn) the results were ST2 inh inactive.
Screening CCN(CC)CCNC(=O)C1(O)c2cc(Br)ccc2NC(=O)N1c1ccccc1 (stereo not drawn) returned ST2 inh 31%!.
For COc1ccc(C(=O)NCc2ccc(Cl)cc2)cc1[N+](=O)[O-] the results were ST2 inh inactive.
For Cc1ccc([C@]2(O)NC([S-])=C(C#N)[C@H](c3ccc(F)cc3)[C@H]2[n+]2ccccc2)cc1 the results were ST2 inh inactive.
Screening CSc1nc2sc(C)c(C)c2c(=O)n1-c1ccccc1 returned ST2 inh inactive.
`COc1ccc(CNC(=O)c2ccc3c(c2)ncn3C2CCCC2)c(OC)c1` gave ST2 inh inactive.
CCCCNC(=O)C1(O)c2cc(Br)ccc2NC(=O)N1c1ccccc1 (stereo not drawn) was read as ST2 inh inactive.
For NC(=O)CSc1oc(-c2ccccc2)nc1S(=O)(=O)c1ccc(Cl)cc1 the results were ST2 inh inactive.
For O=C(O)CCC(=O)N[C@H]1CO[C@H]2[C@@H]1OC[C@@H]2Nc1nccc(-c2ccc(-c3ccccc3)cc2)n1 the results were ST2 inh inactive.
`COc1cccc(/C=C2/C(=O)NN(c3ccccc3)C2=O)c1OC` gave ST2 inh inactive.
Cc1cccc(NC(c2cccc(Cl)c2)c2ccc3cccnc3c2O)n1 (stereo not drawn) was read as ST2 inh 34%.
For COc1ccc2cc3cc(C(=O)N4CCCC(C)C4)oc3nc2c1 (stereo not drawn) the results were ST2 inh inactive.
Screening O=C1C(=O)N(CCN2CCOCC2)C(c2ccc([N+](=O)[O-])cc2)C1=C(O)c1ccccc1 (stereo not drawn) returned ST2 inh inactive.
Screening Cc1ccc(C23C[C@@H]4C[C@@H](CC(O)(C4)C2)C3)cc1[N+](=O)[O-] returned ST2 inh 44%.
For O=C1N=c2ccc(F)cc2=C1c1sc(Nc2ccc(Br)cc2)nc1O the results were ST2 inh inactive.
For COc1ccccc1/C=C1\SC(N2CC(C)OC(C)C2)=NC1=O (stereo not drawn) the results were ST2 inh inactive.
`CCc1ccccc1NC(=O)CCNC(=O)c1cc(NC(C)=O)ccc1Cl` gave ST2 inh inactive.
For O=C1Nc2ccccc2/C1=C\c1c(Cl)cccc1Cl the results were ST2 inh inactive.
CC1=C(C(=O)Nc2ccccn2)C(c2ccccc2Cl)n2ncnc2N1 (stereo not drawn) was read as ST2 inh inactive.
For CC(=O)c1ccc(-n2nncc2C23CC4CC(CC(C4)C2)C3)cc1 the results were ST2 inh inactive.
`Cc1ccc2c(c1)C(=O)C(=O)N2` gave ST2 inh inactive.
`CC1CC(=O)C2=C(C1)OC(N)=C(C#N)C2c1ccc(Cl)c(Cl)c1` (stereo not drawn) gave ST2 inh inactive.
COC(=O)c1c(NC(=O)CSc2nccn2C)sc2c1CCC(C(C)(C)C)C2 (stereo not drawn) was read as ST2 inh 35%.
`COC(=O)Oc1ccc2c(=O)c(Oc3ccc(C)cc3)coc2c1` gave ST2 inh 30%.
COc1ccccc1/C=C1\N=C(c2cccc(I)c2)OC1=O was read as ST2 inh inactive.
For O=C(Nc1ccc(F)c(Cl)c1)c1cnc2n(c1=O)CCS2 the results were ST2 inh inactive.
For COc1ccc(/C=C2\C(=O)Nc3ccc(Br)cc32)cc1O the results were ST2 inh inactive.
For Cc1ccc(Nc2nnc(C(C)(C)C)c(=O)[nH]2)c(C)c1 the results were ST2 inh inactive.
For CCCCOc1ccc(C(=O)Nc2ccc(OCC)cc2[N+](=O)[O-])cc1 the results were ST2 inh inactive.
`O=[N+]([O-])c1ccc(S(=O)(=O)N2CCN(c3ccccc3)CC2)cc1` gave ST2 inh inactive.
COc1cc([N+](=O)[O-])ccc1N1CCCC1 was read as ST2 inh 38%.
